The record followed here is PubChem BioAssay (NCI).

Experiment in all cases: NCI-60 one-dose screen, 48 h (100 = growth as untreated, 0 = no growth, -100 = all killed)
What all share (conditions): 10 µM unless noted

For assay [1], the system named is BT-549 breast.
In assay [2] the test system is MDA-MB-435 melanoma.
The test system of assay [3] is SW-620 colon.
The test system of assay [4] is MCF7 breast.
Assay [5] relates to HCT-116 colon.
Assay [6] has as its system HCC-2998 colon.
Assay [7] deals with KM12 colon.

The structures appear in SMILES notation. This is part of a sample that, as a whole, favours compounds with a hit. Of some 83,000 tested, about 20% had one in any assay.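 For each line, cells grew in 96-well plates with the test compound present at a single concentration for 48 hours.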 A number with no mark means an inactive call. The source made the active and inactive calls. Rule for the calls: active = growth percent below 10; inactive = the rest.

Consider `O=C1/C(=C\c2ccc3nccnc3c2)SC(=S)N1CCc1ccc(O)cc1`, for which the growth was 96.5% in assay [1]; 93.2% in assay [2]; 98.2% in assay [3]; 41.9% in assay [4]; 94.8% in assay [5]; 117% in assay [6]. For the same compound, the growth in assay [7] is 52.1%.
With `O=C(CN1C(=O)S/C(=C\C(Cl)=C\c2ccccc2)C1=O)NCCc1ccc(O)cc1`, the growth in assay [1] was 22.1%; in assay [2] it was 2.68% (active); in assay [3] it was 4.78% (active); in assay [4] it was 20.1%; in assay [5], -78.8% (active); in assay [6], 66.8%. Further, in assay [7], the growth is 5.78% (active).
Regarding `CCn1cc(C(=O)NNC(=S)Nc2ccc(C)cc2)c(=O)c2ccc(C)nc21`, the growth in assay [1] was 97.1%; in assay [2] it was 101%; in assay [3], 99.2%; in assay [4] it was 97.2%; in assay [5], 93%; in assay [6], 92.7%. For the same compound, the growth in assay [7] is 103%.
Turning to `CCSc1oc(-c2ccccc2)nc1[P+](c1ccccc1)(c1ccccc1)c1ccccc1`, the growth in assay [1] was -10.9% (active); in assay [2] it was 3.45% (active); in assay [3], 10.8%; in assay [4], 4.96% (active); in assay [5], 2.27% (active); in assay [6], 14.5%. In assay [7], the growth is -16.2% (active).
On to `N#C/C(=C\c1c(-c2ccccc2)[nH]c2ccccc12)C(N)=O`, for which the growth in assay [1] is 95.6%; in assay [2] it was 15.7%; in assay [3] it was 56.9%; in assay [4], 50.4%; in assay [5], 76.9%; in assay [6] it was 78.9%. For the same compound, the growth in assay [7] was 47.9%.
With `CC(=O)O[C@@H]1C[C@]2(C(C)C)O[C@@]1(C)[C@@H]1CCC(C)=C1[C@@H]2OC(=O)/C=C/c1ccccc1`, the growth was 105% in assay [1]; 91.9% in assay [2]; 90.6% in assay [3]; 83.9% in assay [4]; 88.5% in assay [5]; 103% in assay [6]. Besides, the growth in assay [7] is 92.8%.
Turning to `CCCCCOC(=O)c1c(C)[nH]c(/C=C2\N=C(c3ccc[nH]3)C=C2OC)c1C`, the growth was 2.11% (active) in assay [1]; -16.9% (active) in assay [2]; -1.61% (active) in assay [3]; -61.2% (active) in assay [4]; -85.7% (active) in assay [5]; -20.1% (active) in assay [6]. Further, in assay [7], the growth was -13.6% (active).
For `CN(C)CCNC(=O)c1ccc(-c2nc3ccc4[nH]ncc4c3c3c2C2CCC3C2)cc1` (stereo not drawn), the growth in assay [1] was 2.26% (active); in assay [2], 42%; in assay [3] it was 17.8%; in assay [4], 9.64% (active); in assay [5], 9.52% (active); in assay [6], 38.5%. Besides, the growth in assay [7] is 2.75% (active).
With `COc1ccc(/C=C(\C#N)n2nnc3ccc(Cl)cc32)cc1`, the growth in assay [1] is 68%; in assay [2], -22.8% (active); in assay [3] it was 11.8%; in assay [4], 18.6%; in assay [5] it was 39%; in assay [6] it was 87.3%. The growth in assay [7] is 39.3%.
Turning to `CCCCCCCCCCC(CN(CC)CC)C(O)c1ccccc1` (stereo not drawn), the growth in assay [1] was 61.7%; in assay [2], -25.1% (active); in assay [3], 32.1%; in assay [4] it was 1.87% (active); in assay [5] it was 20.7%; in assay [6], -19.4% (active). Besides, the growth in assay [7] is 8.29% (active).
Turning to `CNC(=O)c1ccccc1Oc1nc(Nc2cc(OC)c(OC)c(OC)c2)ncc1Br`, the growth in assay [1] was 62.7%; in assay [2] it was 74.5%; in assay [3] it was 46.7%; in assay [4], 44.5%; in assay [5], 46.5%; in assay [6], 51.6%. For the same compound, in assay [7], the growth was 11%.
As to `Cc1c(-c2ccc(O)cc2)n(Cc2ccc(OCCN3CCCCCC3)cc2)c2ccc(O)cc12`, the growth in assay [1] is 84%; in assay [2], 79.6%; in assay [3], 66.3%; in assay [4] it was 11.6%; in assay [5] it was 59.1%; in assay [6] it was 114%. The growth in assay [7] is 73.4%.
Regarding `CCOC(=O)C(=O)C(C(=O)OCC)c1ccccc1` (stereo not drawn), the growth is 97.3% in assay [1]; 101% in assay [2]; 103% in assay [3]; 101% in assay [4]; 96.2% in assay [5]; 114% in assay [6]. The growth in assay [7] was 107%.
Regarding `CC(C)=CC(=O)OCC(=O)O[C@@H]1C[C@]2(C(C)C)O[C@@]1(C)[C@@H]1CC[C@@H](C)[C@H]1[C@@H]2OC(=O)/C=C/c1ccccc1`, the growth in assay [1] is 37.7%; in assay [2], 91.7%; in assay [3], 87.1%; in assay [4], 71.5%; in assay [5], 72.2%; in assay [6] it was 90.7%. Also, the growth in assay [7] was 89.4%.
Regarding `CSc1nnc(-c2cc3c([nH]c4ccccc43)c(-c3cccc(O)c3)n2)n1-c1ccccc1`, the growth is 37.6% in assay [1]; -49.9% (active) in assay [2]; 31.3% in assay [3]; 13.2% in assay [4]; 18.3% in assay [5]; 67.3% in assay [6]. In addition, in assay [7], the growth is 21.6%.
With `O=S(=O)(Nc1cc(F)cc(Cl)c1)c1ccc(-c2cnc(C3CC3)o2)cc1`, the growth in assay [1] was 40.6%; in assay [2] it was 1.17% (active); in assay [3], 12%; in assay [4], 13.7%; in assay [5], 28.1%; in assay [6] it was 54.9%. Further, the growth in assay [7] is 29.4%.
Consider `O=C(NNC(=O)c1ccc(NC(=O)c2ccccn2)cc1)Nc1ccc([N+](=O)[O-])cc1`, for which the growth in assay [1] is 94.6%; in assay [2], 106%; in assay [3] it was 104%; in assay [5], 101%; in assay [6] it was 109%; in assay [7] it was 108%.
Turning to `O=C1Nc2ccccc2/C1=C/c1cccn1CCCCn1c2ccccc2c(=O)c2ccccc21`, the growth in assay [1] is 74.5%; in assay [2] it was 92.7%; in assay [3], 98.8%; in assay [4] it was 3.81% (active); in assay [5], 74.2%; in assay [6], 40.5%. Also, the growth in assay [7] is 13%.
`COc1ccc(C(=O)/C=C/c2c(C(F)(F)F)nc3ccccn23)cc1OC`: the growth in assay [1] was 4.31% (active); in assay [2], 10.4%; in assay [3] it was -4.44% (active); in assay [4] it was 8.07% (active); in assay [5] it was -34.1% (active); in assay [6] it was -9.15% (active). The growth in assay [7] was 3.34% (active).
As for `C=C(C)[C@@H]1CCC[C@]2(COS(=O)(=O)c3ccc(C)cc3)CC[C@]3(C)[C@@H](CC[C@@H]4[C@@]5(C)CCCNC(C)(C)[C@@H]5CC[C@]43C)[C@@H]12`, the growth in assay [1] was 83.7%; in assay [2], -25.3% (active); in assay [3], -69.4% (active); in assay [4] it was -32.6% (active); in assay [5], -82.8% (active); in assay [6] it was -75.8% (active). Also, in assay [7], the growth was -25.2% (active).
Take `COC1=CC(c2ccc[nH]2)=N/C1=C\c1[nH]c(C)c(CC(=O)OCc2ccccc2)c1CCC(=O)OCc1ccccc1`: the growth in assay [1] is -31.6% (active); in assay [2] it was -49.2% (active); in assay [3], -30.9% (active); in assay [4] it was 4.14% (active); in assay [5] it was -68.9% (active); in assay [6], -3.69% (active). Also, the growth in assay [7] is -38.9% (active).
With `Cc1ccc(C)n1-c1ccccc1-n1c(C)ccc1C`, the growth in assay [1] is 104%; in assay [2] it was 94.1%; in assay [3], 139%; in assay [4] it was 101%; in assay [5], 104%; in assay [6], 115%. Moreover, in assay [7], the growth is 117%.
